# Laboratory results published in publication PMC7819943, “Rice protein-binding microarrays: a tool to detect cis-acting elements near promoter regions in rice”.
# Whole data set: some 68,000 sequences, median “fluorescence intensity (a.u.)” near 9,100, cut for the highest 2% near 16,000. Only a selection was taken, and the highest values are over-represented in it overall.
# Molecular target: OsWRKY34 (Oryza sativa, UniProt Q0JBA9 1-250)
# Experiment: protein-binding microarray (RPBM); PBS, 2% BSA, 51.3 ng/ul salmon testes DNA, 50 uM zinc acetate, 200 nM TF, 25 C, 1 h; high values mean tight binding
# Conditions: protein: recombinant; tags: N-terminal polyhistidine and DsRed monomer fusion (pET32a); label: CyDye5-dUTP incorporated in the synthesized complementary strand; 3' TTTTT single-stranded linker to array surface; dsDNA, one strand shown
# Procedure, shortened: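 Transcription factors were made in E. coli BL21-CodonPlus as N-terminal fusions to a polyhistidine tag and DsRed, then purified on Ni–NTA. After primer extension with Cy5-dUTP and blocking with 2% BSA, a custom Agilent array was exposed for 1 h at 25 °C to 200 nM protein in PBS, 2% BSA, salmon testes DNA and 50 µM zinc acetate. Washed arrays were scanned on an Axon 4000B, and the binding signal is per-feature fluorescence intensity in arbitrary units.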
# OsWRKY34, sequence (Q0JBA9 entry or part of it): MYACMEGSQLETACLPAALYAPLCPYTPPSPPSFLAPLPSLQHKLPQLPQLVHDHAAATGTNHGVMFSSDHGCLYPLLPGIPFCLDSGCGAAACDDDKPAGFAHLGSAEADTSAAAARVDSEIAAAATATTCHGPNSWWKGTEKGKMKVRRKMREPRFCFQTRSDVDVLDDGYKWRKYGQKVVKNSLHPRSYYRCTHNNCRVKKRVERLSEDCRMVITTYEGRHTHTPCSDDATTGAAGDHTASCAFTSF
row,Sequence,binding signal
1,CCACAGCGCCTCCACTGCCTGCAGGGACGCCACCGCTACCCGGAGTCACCTAGTGCAG,8450 fluorescence intensity (a.u.)
2,TGTTGACTTTTTAGTACATATTTAACCATTTGTCTTATTACGGAGTCACCTAGTGCAG,14900 fluorescence intensity (a.u.)
3,ACATTTTAATTTGTAGGGAGAGGTACTATGGGCTTAACTTCGGAGTCACCTAGTGCAG,9750 fluorescence intensity (a.u.)
4,CTGTCCTCTATCGATTGTTCTGACTTGGGTCACCATGTAACGGAGTCACCTAGTGCAG,8990 fluorescence intensity (a.u.)
5,CGTTGACTTTTTTAAAAGTGTTTGACTGTTCGTCTTTTTTCGGAGTCACCTAGTGCAG,30500 fluorescence intensity (a.u.)
6,GGTCTGGTTTTCCGTGTGTGCACGGTCGGGGTGCGCGTGGCGGAGTCACCTAGTGCAG,14300 fluorescence intensity (a.u.)
7,TACCTACTTTCTCATCTTAAGCAATCACTTCGACTTTAATCGGAGTCACCTAGTGCAG,9820 fluorescence intensity (a.u.)
8,AACTCACTCTCGCGTTCGCGTCGTCTCCGGCCTTTTCTTGCGGAGTCACCTAGTGCAG,8870 fluorescence intensity (a.u.)
9,GGCGGAGGGAGGGAGGGGAAGTCGGTGGTGAGGTGGCGTGCGGAGTCACCTAGTGCAG,12900 fluorescence intensity (a.u.)
10,GACCTGTCTACCGCCGCCCTAGTGACTAATGTTGACCACACGGAGTCACCTAGTGCAG,12000 fluorescence intensity (a.u.)
11,CGCACCGTCGACTAGTCCCGTCCCGTCGCGCCGTTGCCTTCGGAGTCACCTAGTGCAG,8590 fluorescence intensity (a.u.)
12,TGGTTCTTGCTCTTGTTCTTGCTGCTGCTGCTTTTGCTCTCGGAGTCACCTAGTGCAG,9380 fluorescence intensity (a.u.)
13,CCCACTAACTTATGGCTTTTCCCATCCGTGCTATATCCCTCGGAGTCACCTAGTGCAG,9270 fluorescence intensity (a.u.)
14,GGTTAGGTTTTTTTATAGAGGGAGTAGTATGCAATTATTTCGGAGTCACCTAGTGCAG,9450 fluorescence intensity (a.u.)
15,GGGATGGATGGAGGCGGCGGTGCTGAGGTGGTGGGACTGTCGGAGTCACCTAGTGCAG,8460 fluorescence intensity (a.u.)
16,CGTATTTTAATATATGACGCCGTTGACTTTTTATTAACGACGGAGTCACCTAGTGCAG,23200 fluorescence intensity (a.u.)
17,GGCGGGGCGGATCCGAGGGGCGAAGTGGGTCGGGCGGCGGCGGAGTCACCTAGTGCAG,9480 fluorescence intensity (a.u.)
18,ATATTTAAAAAAGTCAACGGCGTCAAACATTTTGAGATAGCGGAGTCACCTAGTGCAG,9320 fluorescence intensity (a.u.)
19,ATGGATCATGGATGGCTCCCGTTGTCATTGTCGCGTCGTCCGGAGTCACCTAGTGCAG,9810 fluorescence intensity (a.u.)
20,CTGTTGTGTTGTGTTGTAATATGATTATGTGGGTGCTTATCGGAGTCACCTAGTGCAG,8390 fluorescence intensity (a.u.)
21,AATATTTTTTTTCTCAATCATTTCTTATCATTATTATTATCGGAGTCACCTAGTGCAG,8280 fluorescence intensity (a.u.)
22,AGATTTGGTTTTTTAGGCCGGTTTTTCGTTTTGTCGCCCTCGGAGTCACCTAGTGCAG,8750 fluorescence intensity (a.u.)
23,TTTCATTGTTTCCGCAGACACGCTTTTCAAACTACTAAACCGGAGTCACCTAGTGCAG,8080 fluorescence intensity (a.u.)

row,Sequence,binding signal
1,TTATTTCCGCAAATCGTTCGCTATCCGGTATATTTTTGCACGGAGTCACCTAGTGCAG,17300 fluorescence intensity (a.u.)
2,CTACTATTGCGTTGTTTTATTTTGGCCAGTTTATTTCAAACGGAGTCACCTAGTGCAG,13400 fluorescence intensity (a.u.)
3,AGCATCCGAATCCGGCCACCTCATCATCTCGCCTCGCTTCCGGAGTCACCTAGTGCAG,16900 fluorescence intensity (a.u.)
4,TGTAAGCTTATGTGTCATCTTTCTTTGTTTGTGAAGAACCCGGAGTCACCTAGTGCAG,8190 fluorescence intensity (a.u.)
5,TCGAGCTGGGTGGGGTTTTTATATGGGAGGAGAGGCCGCGCGGAGTCACCTAGTGCAG,16800 fluorescence intensity (a.u.)
6,GTGGACGTTTTTGACTTTGTACTTTCAACGTTTGACCATTCGGAGTCACCTAGTGCAG,13900 fluorescence intensity (a.u.)
7,ACGACGACGACGACGACGCAACCCCGCGGCGCGCGCCGGCCGGAGTCACCTAGTGCAG,8430 fluorescence intensity (a.u.)
8,GTTGGGGAGAAGGGGTGGTAAAATTTCTGGTATTATGGTTCGGAGTCACCTAGTGCAG,11700 fluorescence intensity (a.u.)
9,TGTGCCTGCCGACTCGCCCACGCAACTCCGACTCTTTCCTCGGAGTCACCTAGTGCAG,13500 fluorescence intensity (a.u.)
10,CAGAGTGCAAGCCAATCATCGCCACCACGCTACGCTACACCGGAGTCACCTAGTGCAG,8130 fluorescence intensity (a.u.)
11,TCTTTTTTTTTTTCATTATTGTTTGAATATTGATTTCACACGGAGTCACCTAGTGCAG,8780 fluorescence intensity (a.u.)
12,CACTGCTTCTCACCCAACTCGCGCGCGCCATTCCTTGCCTCGGAGTCACCTAGTGCAG,11600 fluorescence intensity (a.u.)
13,TTACCTTAGATTTGGTAGGGCTGGTTAGGGCTGGTTGGAGCGGAGTCACCTAGTGCAG,8680 fluorescence intensity (a.u.)
14,TACTACCTCCGTTTTTAATAGATGACGCCGTTGACTTTTTCGGAGTCACCTAGTGCAG,23700 fluorescence intensity (a.u.)
15,GTTGACTTTTTAGTACGTGTTTGACCATTCGTCTTATTCACGGAGTCACCTAGTGCAG,10100 ± 646 fluorescence intensity (a.u.)
16,CCATTCCTCTGTTTACCTCTGCTCTGTATACATACTCCGGCGGAGTCACCTAGTGCAG,9220 fluorescence intensity (a.u.)
17,CCGCCGCTCCACCGTCTCAGCCATCGCCACCGCCCGCAGCCGGAGTCACCTAGTGCAG,8400 fluorescence intensity (a.u.)
18,TGGAGGTGGTGGTGGGAGGAAGGGGAGGAGGAGGCGCGGCCGGAGTCACCTAGTGCAG,15100 fluorescence intensity (a.u.)
19,ATCTACTACTATTCTACTCTACTCGCAAGTCTCACAAACACGGAGTCACCTAGTGCAG,8740 fluorescence intensity (a.u.)
20,GCGGATGGAATGGCAAGGGAGGAAACTGGTGGGGTGGGAGCGGAGTCACCTAGTGCAG,8960 fluorescence intensity (a.u.)
21,TCCTCGCGTTCTTTTTCTCCACCGAGACCACCGGCGCTCTCGGAGTCACCTAGTGCAG,9050 fluorescence intensity (a.u.)
22,GGGAGGGAGGGTGGCTGTAGTGTGCTAATCACAAATAATTCGGAGTCACCTAGTGCAG,20500 fluorescence intensity (a.u.)
